This note sets out measurements from PubChem BioAssay (NCI).

Test [1] can be described thus: NCI Yeast Anticancer Drug Screen. Data for the rad50 strain (AID 155).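 Also: 0% = growth of vehicle-only cultures of the same strain.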 The following applies: S. cerevisiae rad50 strain growth inhibition; at 50.0 µM; hits give high values. Summed up:
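Relative growth inhibition (compound vs vehicle) was measured in yeast with a defined repair-gene alteration.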

Test [2] is described as follows: NCI Yeast Anticancer Drug Screen. Data for the mec2-1 strain (AID 157). The following applies: S. cerevisiae mec2-1 strain, at 50.0 µM, hits give high values. Summed up:
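Mutant yeast (mec2-1) grown with compound; growth inhibition relative to vehicle control reported.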

Test [3] is described as follows: NCI Yeast Anticancer Drug Screen. Data for the sgs1 mgt1 strain (AID 161).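 Also: 0% = growth of cultures given vehicle only.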 The following applies: S. cerevisiae sgs1 mgt1 strain, at 50.0 µM, hits give high values. The essentials:
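Growth of a repair-deficient yeast mutant was monitored after compound treatment and expressed as inhibition relative to vehicle-treated cultures.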

A short description of test [4]: NCI Yeast Anticancer Drug Screen. Data for the cln2 rad14 strain (AID 165).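 Also: 0% = growth equal to vehicle treated cultures.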 The following applies: S. cerevisiae cln2 rad14 strain, at 50.0 µM, hits give high values. Summed up: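 Readout is yeast growth inhibition versus vehicle-treated controls, using a strain with cln2 and rad14 alterations exposed to compound.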
Test [5] can be described thus: NCI Yeast Anticancer Drug Screen. Data for the bub3 strain (AID 167). The following applies: S. cerevisiae bub3 mutant strain, at 50.0 µM, hits give high values. The essentials: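 Screening used yeast with an engineered genetic alteration affecting cell cycle control. Compound-exposed cultures were compared with vehicle cultures, and reduced growth was taken as inhibition.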

The nature of test [6]: NCI Yeast Anticancer Drug Screen. Data for the mlh1 rad18 strain (AID 175). The following applies: S. cerevisiae mlh1 rad18 strain growth inhibition; at 50.0 µM; hits give high values. Summed up:
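Genetically defined yeast (DNA repair-deficient) exposed to compounds; growth inhibition determined relative to vehicle.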

About 79,000 compounds went through this panel and 15% of them were active in at least one assay; those are over-represented in the sample as a whole. A number with no mark means an inactive call. Calls of active or inactive are those of the source. Rule as the data show it: active = growth inhibition above about 70%; inactive = the rest.

For `CC(/C=C1\N=C(c2ccccc2)OC1=O)=C\c1ccccc1`, the growth inhibition is -40% in test [1]; -22.1% in test [2]; -33.5% in test [3]; 9.2% in test [4]; -35.4% in test [5]; -28.9% in test [6].
`O=[N+]([O-])c1ccc(N/N=C2\C=C(c3ccccc3)C(c3ccccc3)C2)c([N+](=O)[O-])c1` (stereo not given): the growth inhibition was -36.3% in test [1]; 8.95% in test [2]; -9.25% in test [3]; 23.1% in test [4]; 96.8% (active) in test [5]; -14.2% in test [6].
For the molecule `O=S(=O)(O)c1cc(N=Nc2cc(S(=O)(=O)O)c3cccnc3c2O)ccc1/C=C/c1ccc(N=Nc2cc(S(=O)(=O)O)c3cccnc3c2O)cc1S(=O)(=O)O.[Na+].[Zn+2]`, the growth inhibition in test [1] is -15.2%; in test [2], -8.65%; in test [3] it was -9.85%; in test [4] it was -75.6%; in test [5] it was -44%; in test [6] it was -86.7%.
In the case of `COC1OC2COC(c3ccccc3)OC2C(O)C1N=[N+]=[N-]` (stereo not given), the growth inhibition is 3.4% in test [1]; 0.7% in test [2]; -1.35% in test [3]; -19.9% in test [4]; -4.4% in test [5]; 7.9% in test [6].
Turning to `CSCCC(NCc1c(O)ccc2c(-c3ccccc3)cc(=O)oc12)C(=O)O` (stereo not given), the growth inhibition is -23.3% in test [1]; -20.5% in test [2]; -30.1% in test [3]; -1.5% in test [4]; -2.95% in test [5]; -31.2% in test [6].
Regarding `C/C(=C\c1ccccc1)C(=O)C1C(c2ccccc2)CC(=O)C(C)C1c1ccccc1` (stereo not given), the growth inhibition was -3.65% in test [1]; -11.7% in test [2]; -27.3% in test [3]; -36.5% in test [4]; -0.5% in test [5]; 2.35% in test [6].
With `N#CC(=O)Nc1ccc(F)cc1`, the growth inhibition in test [1] is -58.3%; in test [2], -2.35%; in test [3], -6.15%; in test [4] it was -8%; in test [5], 1.9%; in test [6] it was 3.2%.
With `O=C1CCN2CCC(=O)c3c(Cl)ccc1c32`, the growth inhibition in test [1] was 8.05%; in test [2], 13.3%; in test [3], 8.5%; in test [4], 13.8%; in test [5] it was 14.1%; in test [6], 16.9%.
In the case of `CCCCCC/C(C)=C/CCC(C)=O`, the growth inhibition in test [1] is 12.4%; in test [2], 4.15%; in test [3], 14.8%; in test [4], 11.3%; in test [5], 4.7%; in test [6] it was -0.25%.
In the case of `CC(=O)Nc1cc(-c2ccccc2)ccc1O`, the growth inhibition in test [1] was 56.7%; in test [2] it was 30.1%; in test [3] it was 56.8%; in test [4], 32.2%; in test [5], 40.2%; in test [6], 57.4%.
With `O=c1oc2ccccc2[n+]([O-])c1-c1ccccc1`, the growth inhibition in test [1] is -9.9%; in test [2], -10.8%; in test [3], -9.35%; in test [4], 16.9%; in test [5] it was -18.8%; in test [6], -17.9%.
`Nc1nc2c(C(=O)c3ccco3)nnn2c2cccc(Cl)c12`: the growth inhibition was 10.7% in test [1]; -2.7% in test [2]; 11.6% in test [3]; 11.2% in test [4]; 8.95% in test [5]; 5.85% in test [6].
Turning to `Oc1cccc2c(NC(=S)Nc3ccccc3)cccc12`, the growth inhibition in test [1] is 37.2%; in test [2], 22.8%; in test [3], 18.2%; in test [4] it was 15.5%; in test [5] it was 39.5%; in test [6], 32.9%.
On to `CCOC(=O)c1ccc(NC(=O)/C=C/C(=O)O)cc1`, for which the growth inhibition in test [1] was -20.2%; in test [2] it was -17.9%; in test [3], -2.9%; in test [4] it was -3.3%; in test [5] it was -9.7%; in test [6] it was -15.3%.
Consider `COc1cc(Nc2nc3ccccc3nc2-c2cccs2)cc(OC)c1OC`, for which the growth inhibition in test [1] is 4.8%; in test [2], 14%; in test [3], 29.6%; in test [4], 29.8%; in test [5], 26.1%; in test [6], 6%.
Turning to `O=C(NCCN1CCCCC1)c1ccc(Br)cc1`, the growth inhibition in test [1] is -15.2%; in test [2], -16.4%; in test [3], -12.6%; in test [4], -6%; in test [5] it was -18.9%; in test [6], -47.1%.
As for `Nc1c(N=Nc2ccccc2)cc(S(=O)(=O)O)c2ccccc12`, the growth inhibition in test [1] was 2.8%; in test [2], -23.4%; in test [3], -1.65%; in test [4], 6.65%; in test [5], 3.2%; in test [6] it was -2.1%.
For the molecule `O=C(NCO)NCOCn1c(=O)n(CO)c(=O)n(CO)c1=O`, the growth inhibition in test [1] is 5.05%; in test [2] it was -22.6%; in test [3] it was -2.5%; in test [4], 29.9%; in test [5], 9.7%; in test [6] it was -15.9%.
On to `C/C(=N/Nc1ccc([N+](=O)[O-])cc1[N+](=O)[O-])c1ccccc1`, for which the growth inhibition in test [1] was -4.25%; in test [2] it was -13.2%; in test [3] it was -12.7%; in test [4], -13.8%; in test [5] it was 1%; in test [6] it was -11%.
In the case of `COc1ccc2[nH]c(=O)oc(=O)c2c1`, the growth inhibition in test [1] is 1%; in test [2] it was 1.25%; in test [3] it was -7.5%; in test [4], -33.9%; in test [5] it was -16.4%; in test [6], -2.8%.
